Among the test systems are NCI-H23 lung; NCI-H226 lung; NCI-H322M lung; HOP-62 NSCLC; NCI-H460 lung; 786-0 renal; DU-145 prostate; MDA-MB-231 breast; SF-268 CNS; SF-539 CNS; M14 melanoma; SNB-19 CNS; U251 CNS; SN12C renal; UO-31 renal; SK-OV-3 ovarian; MDA-MB-435 melanoma; SW-620 colon; HCT-116 colon; KM12 colon.
What all share (assay): NCI-60 one-dose screen, 48 h (100 = growth as untreated, 0 = no growth, -100 = all killed)
Common to all, as to details: 10 µM unless noted

Consider eight molecules from PubChem BioAssay (NCI).

The panel holds about 83,000 compounds, 20% with a hit somewhere; the sample as a whole holds those more often.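 Activity criterion: percent growth below 10, measured after cells in 96-well plates were exposed to a single compound concentration for 48 hours.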 Unmarked numbers belong to inactive results. Calls of active or inactive are those of the source.

As for `C[C@@H]1CC[C@@H]2[C@@H]1[C@H](OC(=O)/C=C/C1CCCCC1)[C@]1(C3CCCCC3)C[C@@H](OC(=O)CO)[C@@]2(C)O1`, the growth is 71.5% in the experiment on NCI-H23 lung; 56.9% in the experiment with NCI-H226 lung; 85.6% in the experiment with NCI-H322M lung; 69.7% in the experiment on HOP-62 NSCLC; 64.2% in the experiment on NCI-H460 lung; -10.1% (active) in the experiment with 786-0 renal. The growth was 82.1% with DU-145 prostate; 61.5% in the experiment on MDA-MB-231 breast; 39.6% in the experiment with SF-268 CNS; 95.9% in the experiment with SF-539 CNS; 65.2% in the experiment on M14 melanoma; 85.8% in the experiment with SNB-19 CNS. Further, the growth with U251 CNS is 60.2%; in the experiment with SN12C renal, 31.2%; in the experiment on UO-31 renal, -44.2% (active); in the experiment with SK-OV-3 ovarian it was 69%; with MDA-MB-435 melanoma, 72.9%; in the experiment on SW-620 colon, 66.4%. Besides, the results for the growth in the experiment with HCT-116 colon and with KM12 colon were 39.6% and 56%, respectively.
Regarding `CNc1ccc(C(=O)CC(O)CCC(C)C2OC(=O)CC(O)CC(=O)CC(O)CC(O)CC(O)CC(O)CC3(O)CC(O)C(C(=O)OC)C(CC(O[C@@H]4O[C@H](C)[C@@H](O)[C@H](N)[C@@H]4O)/C=C/C=C/C=C/C=C/C=C/C=C/C=C/C2C)O3)cc1` (stereo not given in full), the growth with NCI-H23 lung was -54.5% (active); in the experiment with NCI-H226 lung, -37.7% (active); in the experiment on NCI-H322M lung it was 1.05% (active); with HOP-62 NSCLC, -25.9% (active); in the experiment with NCI-H460 lung, 3.55% (active); in the experiment with 786-0 renal, -20.1% (active). In addition, the growth with DU-145 prostate was -75.3% (active); in the experiment on MDA-MB-231 breast, -0.509% (active); in the experiment with SF-268 CNS, -5.42% (active); with SF-539 CNS, 72.4%; with M14 melanoma, -47.5% (active); in the experiment with SNB-19 CNS it was 41.8%. In addition, the growth is 23.8% in the experiment on U251 CNS; -81.3% (active) in the experiment on SN12C renal; -58.6% (active) in the experiment with UO-31 renal; 2.49% (active) in the experiment on SK-OV-3 ovarian; -1.58% (active) in the experiment on MDA-MB-435 melanoma; 37% in the experiment with SW-620 colon. In addition, the growth with HCT-116 colon is -16.4% (active); in the experiment on KM12 colon, 7.61% (active).
As for `C/C(=C\C(=O)O[C@H]1[C@@H]2[C@H](C)CC[C@H]2[C@]2(C)O[C@@]1(C1CCCCC1)C[C@H]2OC(=O)CO)c1ccccc1`, the growth with NCI-H23 lung is 50.8%; with NCI-H226 lung it was 41.1%; in the experiment on NCI-H322M lung, 84.5%; with HOP-62 NSCLC, 55.1%; in the experiment with NCI-H460 lung, 13.7%; with 786-0 renal, -16% (active). Further, the growth with DU-145 prostate is 66.1%; with MDA-MB-231 breast it was 55.5%; with SF-268 CNS, 26%; with SF-539 CNS, 77.2%; in the experiment on M14 melanoma, 47.4%; in the experiment on SNB-19 CNS it was 64.4%. For the same molecule, the growth was 24.2% with U251 CNS; 7.85% (active) in the experiment on SN12C renal; -47.2% (active) in the experiment on UO-31 renal; 59.7% with SK-OV-3 ovarian; 61.7% in the experiment with MDA-MB-435 melanoma; 43.1% in the experiment with SW-620 colon. Also, the growth in the experiment with HCT-116 colon is 7.81% (active); with KM12 colon, 38.2%.
Take `Nc1cccc(CC(=O)Nc2ccc(S(=O)(=O)F)cc2)c1`: the growth in the experiment with NCI-H23 lung is 99.7%; in the experiment with NCI-H226 lung, 93.9%; in the experiment on NCI-H322M lung, 104%; in the experiment with HOP-62 NSCLC, 90.3%; with NCI-H460 lung it was 102%; with 786-0 renal, 96.9%. Further, the growth was 110% in the experiment with DU-145 prostate; 94.4% in the experiment with MDA-MB-231 breast; 107% in the experiment with SF-268 CNS; 97.4% in the experiment with SF-539 CNS; 90.7% in the experiment with M14 melanoma; 105% with SNB-19 CNS. In addition, the growth with U251 CNS is 102%; in the experiment with SN12C renal, 100%; in the experiment on UO-31 renal, 86.2%; in the experiment with SK-OV-3 ovarian, 92.4%; in the experiment with MDA-MB-435 melanoma, 89.8%; with SW-620 colon, 84.3%. In addition, the growth with HCT-116 colon is 96.9%; in the experiment with KM12 colon it was 92.2%.
For `NC(=O)SCC(=O)Nc1ccc([As](=O)(O)O)cc1`, the growth in the experiment with NCI-H23 lung was 86.1%; in the experiment with NCI-H226 lung, 111%; with NCI-H322M lung it was 123%; in the experiment on HOP-62 NSCLC it was 136%; in the experiment with NCI-H460 lung, 101%; in the experiment with 786-0 renal, 82.8%. Also, the growth with DU-145 prostate was 101%; with MDA-MB-231 breast, 90.8%; with SF-268 CNS it was 100%; with SF-539 CNS, 83.8%; with M14 melanoma, 89.7%; in the experiment on SNB-19 CNS, 92.8%. In addition, the growth was 44.4% in the experiment with U251 CNS; 89.8% in the experiment with SN12C renal; 93.8% in the experiment on UO-31 renal; 135% with SK-OV-3 ovarian; 98.5% with MDA-MB-435 melanoma; 73.9% with SW-620 colon. The figures for the growth with HCT-116 colon and in the experiment on KM12 colon were 85.6% and 97.6%, respectively.
`CN1C(=O)NC(=O)C(N=Nc2ccc(Cl)cc2)C1=O` (stereo not given): the growth was 95.3% in the experiment with NCI-H23 lung; 105% in the experiment with NCI-H226 lung; 102% in the experiment with NCI-H322M lung; 123% in the experiment with HOP-62 NSCLC; 102% in the experiment with NCI-H460 lung; 78.4% with 786-0 renal. For the same molecule, the growth in the experiment on DU-145 prostate was 106%; in the experiment with MDA-MB-231 breast, 85.7%; in the experiment with SF-268 CNS it was 93.5%; in the experiment on SF-539 CNS, 101%; with M14 melanoma, 81.5%; in the experiment on SNB-19 CNS, 106%. Further, the growth in the experiment on U251 CNS is 108%; in the experiment on SN12C renal, 103%; with UO-31 renal, 104%; with SK-OV-3 ovarian, 120%; in the experiment with MDA-MB-435 melanoma, 95.7%; in the experiment on SW-620 colon it was 106%. The growth with HCT-116 colon was 93.3%; in the experiment with KM12 colon it was 82.6%.
`O=C(CI)Nc1ccc(Br)cc1`: the growth in the experiment on NCI-H23 lung was 32%; in the experiment with NCI-H226 lung, 69.7%; in the experiment with NCI-H322M lung it was 95.4%; with HOP-62 NSCLC, -62.7% (active); in the experiment with NCI-H460 lung, 95.3%; with 786-0 renal it was 91.3%. The growth with DU-145 prostate was 23.3%; in the experiment on MDA-MB-231 breast, 44.2%; with SF-268 CNS, 75.8%; in the experiment with SF-539 CNS it was 95.8%; in the experiment on M14 melanoma, 14.1%; in the experiment with SNB-19 CNS it was 92.1%. In addition, the growth in the experiment on U251 CNS is -18.8% (active); in the experiment on SN12C renal it was 15.7%; in the experiment on UO-31 renal, -82.3% (active); in the experiment on SK-OV-3 ovarian it was 101%; with MDA-MB-435 melanoma, 52%; with SW-620 colon it was -86.7% (active). Besides, the growth in the experiment on HCT-116 colon is -69.9% (active); with KM12 colon it was 88.1%.
Consider `CC(C)[C@]12O[C@H]1[C@@H]1O[C@]13[C@]1(O[C@H]1C[C@H]1C4=C(CC[C@@]13C)C(=O)OC4)[C@@H]2OC(=O)OC(C)(C)C`, for which the growth in the experiment with NCI-H23 lung is -28% (active); in the experiment with NCI-H226 lung, 12.6%; with NCI-H322M lung, 3.68% (active); in the experiment on HOP-62 NSCLC it was 16.6%; in the experiment with NCI-H460 lung it was 2.11% (active); in the experiment with 786-0 renal, 11.9%. Moreover, the growth was 8.08% (active) in the experiment with DU-145 prostate; 21.8% in the experiment on MDA-MB-231 breast; -2.29% (active) with SF-268 CNS; -20.2% (active) with SF-539 CNS; -75.7% (active) with M14 melanoma; 16.5% in the experiment on SNB-19 CNS. Further, the growth in the experiment on U251 CNS is 15.5%; with SN12C renal it was 20%; in the experiment with UO-31 renal it was 1.21% (active); in the experiment on SK-OV-3 ovarian it was 43.6%; in the experiment with MDA-MB-435 melanoma it was -73.6% (active); in the experiment with SW-620 colon, 1.09% (active). For the same molecule, the growth in the experiment on HCT-116 colon is 4.76% (active); with KM12 colon it was 2.1% (active).
